This experiment in a line: fluorescence polarization artefacts, Cy5-IP20 alone – biochemical, triplicate, artefact control for PKA-R1A activator project, confirmation (AID 504799).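 Note: no PKA protein present so any polarization rise reflects compound interference; 0% = tracer peptide mix alone and 100% = mix with added PKA catalytic subunit; higher means stronger polarization artifact and likely false positive in parent screen.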 The conditions noted are these: Cy5-IP20 peptide alone, fluorescence polarization artifact counterscreen; at 11.4 µM; active compounds read high.

Each structure is given as a SMILES string. The list shows a part of the results. Unmarked numbers belong to inactive results. Calls of active or inactive are those of the source.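 Rule for the calls: active = mean activation over triplicate runs exceeds the adjusted cutoff derived for the parent primary screen (cut at about 19% in these data); inactive = the rest.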

Regarding `CCOc1cc(C(=O)Nc2c(C)ccc3nsnc23)cc(OCC)c1OCC`, the activation is 3.5%.

`COc1ccc(NC(=O)c2ccc(C#CC(C)(C)O)cc2)cc1`: the activation was -2.01%.

Turning to `CN(C(=O)CSc1nnc(Nc2ccccc2)s1)C1CCS(=O)(=O)C1` (stereo not given), the activation was 0.22%.

For the compound `O=C(Nc1ccc2c(c1)[C@@H]1C[C@@H](CC(=O)N3CCCCC3)O[C@@H](CO)[C@@H]1O2)NC1CCCCC1`, the activation was 3.18%.

Consider `COc1ccc(CNc2nnnn2C)cc1`, for which the activation is 3.5%.

On to `CCC(Oc1ccccc1C)C(=O)Nc1ccc(S(=O)(=O)Nc2cc(C)on2)cc1` (stereo not given), for which the activation is 2.96%.

`CCCC(=O)Nc1ncnc2c1ncn2[C@@H]1O[C@@H]2OP(=O)(O)OC[C@H]2[C@H]1OC(=O)CCC`: the activation is 0.15%.

For `Cc1ccc2nc3c(cc(C(=O)NCCc4ccccc4)c(=N)n3CC3CCCO3)c(=O)n2c1` (stereo not given), the activation is 4%.

Consider `N#Cc1ccccc1CN1C(=O)S/C(=C/c2cccn2-c2cccc(C(=O)O)c2)C1=O`, for which the activation is 19.3% (active).

As for `COc1ccccc1N1CC(C(=O)Nc2nnc(SCC(=O)NC(C)C)s2)CC1=O` (stereo not given), the activation was -0.21%.
